Experimental data reported in PubChem BioAssay (NCI).
The panel holds about 83,000 compounds, 20% with a hit somewhere; the sample as a whole holds those more often.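 96-well plates, one dose, 48 hours. Percent growth reported; active if below 10.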 Calls of active or inactive are those of the source.

Experiments:
Test in all cases: NCI-60 one-dose screen, 48 h (100 = growth as untreated, 0 = no growth, -100 = all killed)
Conditions in all cases: 10 µM
DU-145 prostate = tested on: DU-145 prostate
K-562 leukemia = tested on: K-562 leukemia
MALME-3M melanoma = tested on: MALME-3M melanoma
MDA-MB-231 breast = tested on: MDA-MB-231 breast
RXF 393 renal = tested on: RXF 393 renal
SF-268 CNS = tested on: SF-268 CNS
SF-295 CNS = tested on: SF-295 CNS
SF-539 CNS = tested on: SF-539 CNS
UACC-257 melanoma = tested on: UACC-257 melanoma
M14 melanoma = tested on: M14 melanoma

Measured: growth

O=C1/C(=C/c2ccc(O)cc2O)N=C2SCCCN12
inactive: DU-145 prostate 104% | K-562 leukemia 92.5% | MALME-3M melanoma 101% | MDA-MB-231 breast 104% | RXF 393 renal 102% | SF-268 CNS 96.9% | SF-295 CNS 96.3% | SF-539 CNS 93.7% | UACC-257 melanoma 102% | M14 melanoma 100%

Fc1cc(-c2ncc(-c3cc(F)c(F)c(F)c3)c(NC3CCCCCC3)n2)cc(F)c1F
inactive: DU-145 prostate 105% | K-562 leukemia 101% | MALME-3M melanoma 140% | MDA-MB-231 breast 104% | RXF 393 renal 96.1% | SF-268 CNS 107% | SF-295 CNS 90.1% | SF-539 CNS 105% | UACC-257 melanoma 87.6% | M14 melanoma 109%

N=C(N)c1ccc(-c2ccc(-c3ccccc3)s2)s1
active: DU-145 prostate -93.8% | K-562 leukemia -63.1% | MALME-3M melanoma -81.1% | MDA-MB-231 breast -76.8% | RXF 393 renal -93.2% | SF-268 CNS -56.6% | SF-295 CNS -75.3% | SF-539 CNS -54.7% | UACC-257 melanoma -59.9% | M14 melanoma -68.9%

CCCCn1c(=O)[nH]c(N)c(C(c2ccc(Cl)cc2)c2c(N)[nH]c(=O)n(CCCC)c2=O)c1=O
inactive: DU-145 prostate 65.7% | K-562 leukemia 28.7% | MALME-3M melanoma 68.9% | MDA-MB-231 breast 54.4% | RXF 393 renal 18.7% | SF-268 CNS 38.1% | SF-295 CNS 35.2% | SF-539 CNS 43.9% | UACC-257 melanoma 41% | M14 melanoma 35%

Nc1nc2c(ncn2C2OC3COP(=O)(O)OC4C(COP(=O)(O)OC2C3O)OC(n2cnc3c(N)ncnc32)C4O)c(=O)[nH]1 (stereo not given)
active: SF-539 CNS 0.807%
inactive: DU-145 prostate 107% | K-562 leukemia 92.5% | MALME-3M melanoma 106% | MDA-MB-231 breast 114% | RXF 393 renal 114% | SF-268 CNS 102% | SF-295 CNS 96.9% | UACC-257 melanoma 112% | M14 melanoma 106%

O=C(COCc1c(-c2ccccc2)no[n+]1[O-])Nc1nc(-c2ccc(Cl)cc2)cs1
inactive: DU-145 prostate 109% | K-562 leukemia 108% | MALME-3M melanoma 97.8% | MDA-MB-231 breast 99.9% | RXF 393 renal 112% | SF-268 CNS 97.9% | SF-295 CNS 101% | SF-539 CNS 109% | UACC-257 melanoma 96.5% | M14 melanoma 108%

Cc1ccc2nc(-c3ccc(OCC(=O)N=Nc4c(O)[nH]c5ccccc45)cc3)[nH]c2c1
inactive: DU-145 prostate 73.3% | MALME-3M melanoma 95.8% | MDA-MB-231 breast 74.4% | RXF 393 renal 102% | SF-268 CNS 102% | SF-295 CNS 97.1% | SF-539 CNS 100% | UACC-257 melanoma 103% | M14 melanoma 77.3%
active: K-562 leukemia 5.23%

COc1cc(C(=O)n2nc(N)c3c(C)cc(C)nc32)cc(OC)c1OC
inactive: DU-145 prostate 93.3% | K-562 leukemia 18.2% | MALME-3M melanoma 89% | MDA-MB-231 breast 87.7% | RXF 393 renal 83.2% | SF-268 CNS 79.1% | SF-295 CNS 75.9% | SF-539 CNS 64.6% | UACC-257 melanoma 90.9% | M14 melanoma 80.2%

COc1ccc(-c2csc(NC(=O)CO[N+](=O)[O-])n2)cc1
inactive: DU-145 prostate 106% | K-562 leukemia 96.8% | MALME-3M melanoma 102% | MDA-MB-231 breast 102% | RXF 393 renal 125% | SF-268 CNS 99.5% | SF-295 CNS 101% | SF-539 CNS 98.7% | UACC-257 melanoma 63% | M14 melanoma 102%

CC(C)/C=N/NC(N)=S
inactive: DU-145 prostate 95.3% | K-562 leukemia 47.3% | MALME-3M melanoma 80.3% | MDA-MB-231 breast 86.2% | RXF 393 renal 106% | SF-268 CNS 99.9% | SF-295 CNS 90.5% | SF-539 CNS 102% | UACC-257 melanoma 40.5% | M14 melanoma 84.4%

CCOCC[P+](c1ccccc1)(c1ccccc1)c1ccccc1
inactive: DU-145 prostate 59.8% | K-562 leukemia 20% | MALME-3M melanoma 61.1% | MDA-MB-231 breast 63.5% | RXF 393 renal 79.2% | SF-268 CNS 61.9% | SF-295 CNS 39% | SF-539 CNS 56.2% | UACC-257 melanoma 14% | M14 melanoma 60.8%

Nc1ccc(Sc2ccc3c4c2cccc4c(=O)n2c4ccccc4nc32)cc1
inactive: DU-145 prostate 39.3% | K-562 leukemia 60.3% | MALME-3M melanoma 34% | MDA-MB-231 breast 54.4% | RXF 393 renal 72.6% | SF-268 CNS 59.4% | SF-295 CNS 12% | SF-539 CNS 48.5% | UACC-257 melanoma 71% | M14 melanoma 45.4%

Nc1cc(O)cc(O)c1
inactive: DU-145 prostate 103% | K-562 leukemia 99.5% | MALME-3M melanoma 97.5% | MDA-MB-231 breast 93.9% | RXF 393 renal 120% | SF-268 CNS 100% | SF-295 CNS 94.9% | SF-539 CNS 92.1% | UACC-257 melanoma 108% | M14 melanoma 100%

COc1ccc(-c2nc(-c3ccccc3)c(-c3ccccc3)[nH]2)cc1OC1CCCC1
inactive: DU-145 prostate 86.4% | K-562 leukemia 31.6% | MALME-3M melanoma 103% | MDA-MB-231 breast 18.7% | RXF 393 renal 13.7% | SF-268 CNS 73.7% | SF-295 CNS 52.9% | SF-539 CNS 63.3% | UACC-257 melanoma 79.9% | M14 melanoma 56.1%

CC(=O)c1c(O)cc2c3c1OC(C)(C)C1CCC(C)(CC31)O2 (stereo not given)
inactive: DU-145 prostate 104% | K-562 leukemia 90.1% | MALME-3M melanoma 93.8% | MDA-MB-231 breast 106% | RXF 393 renal 94.8% | SF-268 CNS 98.3% | SF-295 CNS 90.2% | SF-539 CNS 89.8% | UACC-257 melanoma 126% | M14 melanoma 92.2%

Cc1ccc(NC(=O)/C=N/O)cc1C
inactive: DU-145 prostate 104% | K-562 leukemia 95.6% | MALME-3M melanoma 108% | MDA-MB-231 breast 95.9% | RXF 393 renal 99.6% | SF-268 CNS 104% | SF-295 CNS 85.4% | SF-539 CNS 96.4% | UACC-257 melanoma 96.4% | M14 melanoma 101%

CCNC1(NC#N)CCCCC1
inactive: DU-145 prostate 123% | K-562 leukemia 115% | MALME-3M melanoma 113% | MDA-MB-231 breast 107% | RXF 393 renal 108% | SF-268 CNS 112% | SF-295 CNS 97.7% | SF-539 CNS 105% | UACC-257 melanoma 85.1% | M14 melanoma 99%

NC1CCC(Nc2nc(NCc3ccc(-c4ccccc4O)nc3)c3ncn(C4CCCC4)c3n2)CC1 (stereo not given)
active: DU-145 prostate -4.56% | K-562 leukemia -41.2% | MALME-3M melanoma -76.1% | MDA-MB-231 breast -22% | RXF 393 renal -67.4% | SF-268 CNS -25.8% | SF-295 CNS -14.4% | SF-539 CNS -81% | UACC-257 melanoma -68.6% | M14 melanoma -81.5%

Fc1ccc(-c2cc(C(Cl)Cl)no2)cc1
inactive: DU-145 prostate 100% | K-562 leukemia 128% | MALME-3M melanoma 93.3% | MDA-MB-231 breast 95.1% | RXF 393 renal 103% | SF-268 CNS 100% | SF-295 CNS 97.1% | SF-539 CNS 106% | UACC-257 melanoma 120% | M14 melanoma 89.3%

COc1ccc(-c2cc(=O)n(-c3nc4ccccc4[nH]3)[nH]2)cc1OC
active: RXF 393 renal 3.51% | SF-295 CNS -12.8%
inactive: DU-145 prostate 83% | K-562 leukemia 26.5% | MALME-3M melanoma 67.2% | MDA-MB-231 breast 94.5% | SF-268 CNS 72.3% | SF-539 CNS 71.3% | UACC-257 melanoma 89.2% | M14 melanoma 54.5%

COc1cc(OC)cc(N2CCN(C(=O)Nc3nc4cc(F)ccc4nc3OC)CC2)c1
inactive: K-562 leukemia 12.8% | MALME-3M melanoma 44.6% | RXF 393 renal 22.1% | SF-268 CNS 29.2% | SF-295 CNS 15% | UACC-257 melanoma 72.7%
active: DU-145 prostate 1% | MDA-MB-231 breast 1.05% | SF-539 CNS -12.2% | M14 melanoma 1.15%

Brc1ccc(-c2cn3ccnc3c(-c3ccc(Br)cc3)n2)cc1
inactive: DU-145 prostate 72.7% | K-562 leukemia 16.8% | MALME-3M melanoma 39.5% | MDA-MB-231 breast 46.5% | RXF 393 renal 47% | SF-268 CNS 56.9% | SF-295 CNS 30.6% | SF-539 CNS 52.5% | UACC-257 melanoma 67.4% | M14 melanoma 20.1%

O=C/C=C/c1ccc([N+](=O)[O-])cc1Cl
inactive: DU-145 prostate 99.9% | K-562 leukemia 63.7% | MALME-3M melanoma 95.1% | MDA-MB-231 breast 122% | RXF 393 renal 107% | SF-268 CNS 93.1% | SF-295 CNS 107% | SF-539 CNS 96.8% | UACC-257 melanoma 91.6% | M14 melanoma 90.8%

CCCCC(CC#N)(CCC)CCC
inactive: DU-145 prostate 108% | K-562 leukemia 101% | MALME-3M melanoma 82.7% | MDA-MB-231 breast 126% | RXF 393 renal 126% | SF-268 CNS 101% | SF-295 CNS 96.7% | SF-539 CNS 100% | UACC-257 melanoma 110% | M14 melanoma 97.4%

Cc1cc(OI)c(C(C)C)cc1-c1cc(C(C)C)c(OI)cc1C
inactive: DU-145 prostate 101% | K-562 leukemia 98.8% | MALME-3M melanoma 105% | MDA-MB-231 breast 104% | RXF 393 renal 101% | SF-268 CNS 96.8% | SF-295 CNS 101% | SF-539 CNS 94.3% | UACC-257 melanoma 101% | M14 melanoma 104%

COc1cccc2c1O/C(=C\c1ncc([N+](=O)[O-])n1C)C2=O
active: DU-145 prostate -11.9% | K-562 leukemia 0.449% | MALME-3M melanoma -53% | MDA-MB-231 breast -19.6% | RXF 393 renal -66.2% | SF-268 CNS -31.3% | SF-295 CNS -10.4% | SF-539 CNS -53% | UACC-257 melanoma -50.5% | M14 melanoma -61.8%

COc1ccc(C(C)=O)cc1N1C(=O)C2C(C1=O)C1(c3ccccc3)C(=O)C2(c2ccccc2)C(c2ccc(C)cc2)=C1c1ccc(C)cc1 (stereo not given)
active: RXF 393 renal -4.28% | SF-295 CNS 1.18% | M14 melanoma -28.1%
inactive: DU-145 prostate 19.1% | K-562 leukemia 11.7% | MALME-3M melanoma 17% | MDA-MB-231 breast 12.3% | SF-268 CNS 13.8% | SF-539 CNS 11.4% | UACC-257 melanoma 16.2%
